According to PubChem BioAssay (NCATS):
Records with an inconclusive call do not appear. A call without a number means that no potency is given here. Unmarked numbers belong to inactive results. The source made the active and inactive calls. Calls follow the shape of the dose curve; as a rule, active = well fitted inhibition curve with a large enough effect; inconclusive = small, poorly fitted or top-dose-only effect; inactive = no such curve, though single readings can be large or run the other way.
Potency is read from the fitted curve at half-maximal effect.

Test: Primary fluorescence-based thiol-reactive (MSTI) qHTS assay for identification of artifact compounds. (AID 1845221); also: nearly all actives have a fitted effect of over 65% in size;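 as to activity change, negative = thiol reactive: thiol-reactive compounds lower the probe fluorescence signal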
Conditions: MSTI thiol-reactivity probe, 1 h; series mostly up to 53.8 µM
Excerpt: PI: Alexander Tropsha Ph.D.
UNC Eshelman School of Pharmacy
University of North Carolina, Chapel Hill, North Carolina
Hits from high-throughput screening (HTS) of chemical libraries are often false positives due to their interference with the assay detection technology. In response to this problem, we generated the largest publicly available library of chemical liabilities and developed a free webtool to predict HTS artifacts, both of which are described herein. More specifically, we generated, curated, and integrated HTS datasets for thiol reactivity, redox activity, and luciferase (firefly and nano) activity. Using these curated datasets, we developed and validated several Quantitative Structure-Interference Relationship (QSIR) models to predict nuisance behavior. […] These models were employed for virtual profiling of the National Center for Advancing Translational Science's (NCATS) in-house library, and 256 compounds for each assay were selected for the experimental validation of nuisance behavior. The BA for these external predictions ranged from 58 to 78% for compounds within the applicability domains of the models. […] The models developed in this study, along with aggregation models previously developed by our group (SCAM Detective) were implemented in "Liability Predictor," an online tool which may be used as part of chemical library design or for triaging HTS hits. Both the models and the curated datasets are publicly available at https://liability.mml.unc.edu/.
SEQUENCE No. (e.g., 1, 2, 3, etc.); […] (e.g., Cells, Incubation, Reagent, etc.); VALUE; DESCRIPTION.
1; Reagent; 4 uL; […].
2; Compounds and control; 16 nL; Kalypsis pin tool (Wako USA) equipped with a 1536-well pin head.
4; Detection; Fluorescence, ViewLux microplate reader, 525 nm excitation, 598 nm emission.
NOTES (numbers refer to Sequence numbers above)
1. Assays determining (E)-2-(4-mercaptostyryl)-1,3,3-trimethyl-3H-indol-1-ium (MSTI) reactivity were performed as previously described in the literature with modifications for the quick identification of compounds reacting with thiol. In brief, 4 uL of MSTI or positive control Acetyl-MSTI (final concentrations of 4 uM and 4 uM, respectively) in assay buffer (2% DMSO in 1X PBS pH 7.4) was dispensed into all wells of a 1536-well assay plate (solid-bottom black plate; Greiner Bio One, Monroe, NC).
2. A Wako Pin-tool (Wako Automation, Richmond, VA) was used to transfer 16 nL of compounds (consisting of 7-plates in qHTS format, final concentration range 18.3 nM to 114 uM) or control MLS001163887 (final concentration range 1.22 nM to 40 uM).
3. Plates were centrifuged (121xg, 15 seconds) and incubated for 1 hour at room temperature protected from light.
4. Samples were read for fluorescence (Ex/Em = 525(20)/598(25) nm) on a ViewLux CCD imager (PerkinElmer). Data were normalized to Acetyl-MSTI (0% activity) and MSTI (100% activity) and the resulting percent inhibition data were fitted to a 4-parameter Hill equation using NCATS in-house software.
For `COC(=O)CC(O)CC(O)/C=C/c1c(C)ccc2c1C(O)CC(C)C2` (stereo not given), the Potency was “inactive”. With `COc1cc([C@H]2c3cc(O)c(OC)cc3C[C@@H](CO[C@@H]3O[C@H](CO)[C@@H](O)[C@H](O)[C@H]3O)[C@@H]2CO)ccc1O` the Potency was 8.22 µM (active). In the case of `NCc1ccc(Nc2ncc(F)c(Nc3ccccc3)n2)cc1`, the Potency is reported as “inactive”. `C[C@@H]1O[C@@H](O[C@@H]2[C@@H](O[C@@H]3O[C@@H](C)[C@H](O[C@@H]4OC[C@H](O)[C@H](O[C@@H]5OC[C@@H](O)[C@H](O)[C@H]5O)[C@H]4O)[C@@H](O[C@@H]4OC[C@](O)(CO)[C@H]4O)[C@H]3O)[C@H](OC(=O)[C@]34CCC(C)(C)C[C@H]3C3=CCC5[C@@]6(C)C[C@H](O)[C@H](O[C@@H]7O[C@H](CO[C@@H]8OC[C@H](O)[C@H](O)[C@H]8O)[C@@H](O)[C@H](O)[C@H]7O)C(C)(C)C6CC[C@@]5(C)[C@]3(C)C[C@H]4O)OC[C@H]2O)[C@H](O)[C@H](O)[C@H]1O` (stereo not given in full) gave an activity change, negative = thiol reactive of 203% [at 11.5 µM]. For `COC(=O)C[C@H]1C(C)(C)[C@H](OC(C)=O)C2CC3=C4CC(=O)O[C@@H](c5ccoc5)[C@]4(C)CCC3[C@@]1(C)C2=O` (stereo not given in full), the Potency was “inactive”. In the case of `CC1(O)CCCC2(C)C1CCC13CC(CO)C(CCC12)C3` (stereo not given), the Potency is reported as “inactive”. For `OC[C@H]1O[C@@H](OC[C@H]2O[C@@H](OC/C=C/c3ccccc3)[C@H](O)[C@@H](O)[C@@H]2O)[C@@H](O)[C@@H]1O`, the Potency was 10.3 µM (active). With `COc1cc(N2CCC(N3CCN(C)CC3)CC2)ccc1Nc1ncc(Cl)c(-c2c[nH]c3ccccc23)n1` the Potency was 1.68 µM (active). In the case of `CN(C)c1nc(NC2CCC(NCCc3ccc(Br)cc3OC(F)(F)F)CC2)nc2ccccc12` (stereo not given), the Potency is reported as “inactive”. For `N[C@@]1(C(=O)O)CC[C@H]2[C@H](C(=O)O)[C@H]21`, the Potency was “inactive”. In the case of `C[C@@H]1COCCN1c1cc(C2(S(C)(=O)=O)CC2)nc(-c2cccc3[nH]ccc23)n1`, the Potency is reported as “inactive”. For `O=C(O)[C@H](Cc1ccc(Nc2nccc3ccncc23)cc1)NC1=C(Br)C(=O)C12CCCCC2`, the Potency was “inactive”. With `CCn1cc(NC(=S)Nc2cc(Cl)ccc2OC)c(C(N)=O)n1` the Potency was “inactive”. With `Cc1ccccc1NC(=O)Nc1ccc(CC(=O)N(C)[C@@H](CC(C)C)C(=O)NCC[C@H](NC(=O)[C@@H]2CCCN2S(=O)(=O)c2cc(Cl)cc(Cl)c2)C(=O)O)cc1` the Potency was “inactive”. With `CC1CCN(C(=O)CC#N)CC1N(C)c1ncnc2[nH]ccc12` (stereo not given) the Potency was “inactive”. In the case of `CC(=O)O[C@@H]1[C@H](O[C@@H]2O[C@@H](CO)[C@H](O)[C@H]2O)[C@@H](O[C@@H]2O[C@@H](C)[C@H](O[C@@H]3OC[C@@H](O)[C@H](O)[C@H]3O)[C@@H](O)[C@H]2O)[C@H](OC(=O)[C@]23CCC(C)(C)C[C@H]2C2=CCC4[C@@]5(C)CC[C@H](O[C@@H]6O[C@H](C(=O)O)[C@@H](O)[C@H](O)[C@H]6O[C@@H]6O[C@H](CO)[C@H](O)[C@H](O)[C@H]6O)[C@@](C)(C=O)C5CC[C@@]4(C)[C@]2(C)CC3)O[C@@H]1C` (stereo not given in full), the activity change, negative = thiol reactive is reported as 321% [at 11.5 µM]. For `CC1(C)CCCC2(C)C1C(O)C=C(CO)C2(O)CO` (stereo not given), the Potency was “inactive”. In the case of `C=C[C@]1(C)C=C2CCC3C(C)(CCC[C@@]3(C)C(=O)O)C2CC1` (stereo not given in full), the Potency is reported as “inactive”. With `Cc1cccc(-c2[nH]c(Cc3cccc(C(N)=O)c3)nc2-c2ccc3nccnc3c2)n1` the Potency was “inactive”. With `C=CC(C)(O)C(O)CC1C(C)(O)C(O)C(O)C2C(C)(C)CCCC21C` (stereo not given) the Potency was “inactive”. With `C/C=C/C=C/C(O)=C1\C(=O)[C@]2(C)C3C(C(=O)CC/C=C/C)=C(O)C4(C)C1[C@]1(C)O[C@@]4(O)[C@@]3(C)O[C@@]12O` the Potency was 4.62 µM (active). With `CC(C)C(CO)Nc1nc(Nc2ccc(C(=O)O)c(Cl)c2)c2ncn(C(C)C)c2n1` (stereo not given) the Potency was “inactive”. In the case of `CC1=C2C(O)C(=O)OC(c3ccoc3)C2(C)CCC1O` (stereo not given), the Potency is reported as “inactive”. In the case of `CC(=O)OC1CC2(C)C3=CCC4(C)C5C(O)C(O)C(C(C)C)C5(C)CCC4(C)C3CCC2C(C)(C)C1OC1OC(CO)C(O)C(O)C1O` (stereo not given), the Potency is reported as “inactive”. In the case of `CCN(CC)Cc1ccc(C(=O)N(CCc2ccccc2OC)[C@@H]2CCNC2)cc1`, the Potency is reported as “inactive”. For `CC1(C)CC[C@]2(C(=O)O[C@@H]3O[C@H](CO)[C@@H](O)[C@H](O)[C@H]3O)CC[C@]3(C)C(=CCC4[C@@]5(C)C[C@@H](O)[C@H](O)C(C)(C)C5[C@H](O)C[C@]43C)[C@@H]2[C@@H]1O` (stereo not given in full), the Potency was “inactive”. With `COC(=O)[C@@]1(c2ccc(C)cc2)C[C@H]1CN1CCC(O)(c2ccccc2)CC1` the Potency was “inactive”. For `C[C@H](O)[C@H](O)/C=C/c1cccc(O)c1CO`, the Potency was “inactive”. With `COC(=O)C1(C)CCC2(C(=O)O)CCC3(C)C(=CCC4C5(C)CC(O)C(OC6OCC(O)C(O)C6O)C(C)(CO)C5CCC43C)C2C1` (stereo not given) the Potency was “inactive”. Compound `CC(=O)O[C@H]1[C@H](O[C@H]2[C@@H]3C=CO[C@@H](O[C@@H]4O[C@H](CO)[C@@H](O)[C@H](O)[C@H]4O)[C@@H]3[C@@]3(CO)O[C@@H]23)O[C@@H](C)[C@H](OC(=O)/C=C/c2ccccc2)[C@H]1OC(=O)/C=C/c1ccccc1` has an activity change, negative = thiol reactive of 2.44% [at 11.5 µM]. For `O=C(NCc1ccccn1)Nc1nnc(-c2ccco2)o1`, the Potency was “inactive”. With `C=C1C[C@]23C[C@H]1[C@@H](O)C[C@H]2[C@@]12C=C[C@H](O)[C@@](C)(C(=O)O1)[C@H]2[C@@H]3C(=O)O` the Potency was “inactive”. With `Cc1noc(=O)c2ccc(NC(=O)C(O)(CC(C)(C)c3cccc4c3OCC4)C(F)(F)F)cc12` (stereo not given) the Potency was “inactive”. With `CS(=O)(=O)N1CCC(NC(=O)c2[nH]ncc2NC(=O)c2c(Cl)cccc2Cl)CC1` the Potency was “inactive”. In the case of `CC(=O)OC12COC1CC(O)C1(C)C(=O)C(O)C3=C(C)C(OC(=O)C(O)C(NC(=O)OC(C)(C)C)c4ccccc4)CC(O)(C(OC(=O)c4ccccc4)C21)C3(C)C` (stereo not given), the Potency is reported as “inactive”. For `CC1CCC23COC(=O)C2=CC(O)CC3C1(C)CCC1=CC(O)OC1=O` (stereo not given), the Potency was 3.29 µM (active). With `O=C(NCc1ccc(S(=O)(=O)c2cc(F)cc(F)c2)cc1)c1ccc2nccn2c1` the Potency was “inactive”. In the case of `CN[C@H](CC(C)C)C(=O)N[C@H]1C(=O)N[C@@H](CC(N)=O)C(=O)N[C@H]2C(=O)N[C@H]3C(=O)N[C@H](C(=O)N[C@H](C(=O)O)c4cc(O)cc(O)c4-c4cc3ccc4O)[C@H](O[C@H]3C[C@](C)(N)[C@@H](O)[C@H](C)O3)c3ccc(c(Cl)c3)Oc3cc2cc(c3O[C@@H]2O[C@H](CO)[C@@H](O)[C@H](O)[C@H]2O[C@H]2C[C@](C)(NCc3ccc(-c4ccc(Cl)cc4)cc3)[C@@H](O)[C@H](C)O2)Oc2ccc(cc2Cl)[C@H]1O`, the Potency is reported as “inactive”. For `CN(C)c1nc(NC2CCC(NC(=O)c3ccc(F)c(F)c3)CC2)nc2ccccc12` (stereo not given), the Potency was “inactive”. With `CC(NC(=O)CCc1nc2ccccc2c(=O)[nH]1)c1ccccc1` (stereo not given) the Potency was “inactive”.
